Experiment in all cases: PBM binding z-score (relative to random genomic background probes); higher = stronger binding; sequences stand for … in GC…GCGATTGACAGCGTAGAATGAAGG
Experiment [1] relates to RARb homodimer (NR concentration 270 nM). Put shortly:
(§1)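 Custom Agilent 4×180K protein-binding microarrays carried double-stranded probes. Their 34-nt variable regions held direct-repeat seeds, single-nucleotide variants, half-site ablations and random human genomic background sequences. Arrays were incubated 1 h with ligand-free nuclear receptor dimers in PBS pH 7.4, 2% milk, 0.02% Triton X-100, 1 mM DTT, 0.2 mg/mL BSA and 0.4 mg/ml salmon testes DNA. Antibodies against each partner (one per run) detected binding, and scanned fluorescence was regression-normalized. Binding z-scores use random background probes as reference.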

Experiment [2] relates to RARg:RXRa (NR concentration 270 nM, RXRa partner concentration 90 nM). The procedure, abridged: as §1
The subject of experiment [3] is RARg homodimer (NR concentration 270 nM). The procedure, abridged:
as §1

The test system of experiment [4] is RXRa DBDmut IVT, anti-RXR (DBD mutation: RXRa K156A/R161A, NR concentration 90 nM). The procedure, abridged: as §1
Experiment [5] deals with RXRa homodimer (NR concentration 180 nM). Put shortly: as §1
Experiment [6] concerns THRa:RXRa (NR concentration 90 nM, RXRa partner concentration 90 nM). The procedure, abridged:
as §1

Experiment [7] deals with THRa homodimer (NR concentration 90 nM). The procedure, abridged: as §1
Experiment [8] concerns VDR homodimer (NR concentration 270 nM). Put shortly:
as §1

Turning to TAATATAGGTAAAAGGTGAAAGTCGGTGTGGTAA, the PBM binding z-score turned out to be 2.01 in experiment [1]; 2.15 in experiment [2]; 1.32 in experiment [3]; 0.341 in experiment [4]; 2.95 in experiment [5]; 1.87 in experiment [6]. The PBM binding z-score amounted to 0.816 in experiment [7] and 0.638 in experiment [8].

In the case of CCTTACGGGACAAGGTTATAGCACGGGTGGTACG, the PBM binding z-score in experiment [1] was 1.07; in experiment [2] it was 1.07; in experiment [3], 0.894; in experiment [4] it was -0.464; in experiment [5] it was 1.35; in experiment [6] it was 1.08. The PBM binding z-score is 0.341 in experiment [7] and 0.555 in experiment [8].

Regarding TCTAGTTGGTCAATGGTCACACACTCGAAATGCG, the PBM binding z-score turned out to be 1.54 in experiment [1]; 1.02 in experiment [2]; 1.31 in experiment [3]; 1.16 in experiment [4]; 0.996 in experiment [5]; 0.262 in experiment [6]. In addition, the PBM binding z-score in experiment [7] was determined as 0.437; in experiment [8], 0.178.

For TCTCGGAGGACACGAAAGGTCAGCGCTCGACATC, the PBM binding z-score in experiment [1] is 4.96; in experiment [2], 5.25; in experiment [3], 6.15; in experiment [4], 1.39; in experiment [5], 4.52; in experiment [6], 3.89. For the same sequence, the figures for the PBM binding z-score in experiment [7] and in experiment [8] were 1.76 and 1.13, respectively.

With TCATATAGGTAAAGGCTAGGTGAAAGTCCGATCT, the PBM binding z-score in experiment [1] was 0.981; in experiment [2] it was 0.769; in experiment [3] it was 0.425; in experiment [4], 1.27; in experiment [5], 0.971; in experiment [6], 1.3. The PBM binding z-score in experiment [7] amounted to 0.205; in experiment [8], 0.0425.

As to TCATATAGGTAAACAGGGGAAAGTCCGTAAGTTA, the PBM binding z-score in experiment [1] was 0.507; in experiment [2], 0.245; in experiment [3] it was 0.0765; in experiment [4] it was 1.97; in experiment [5], 0.978; in experiment [6], 0.404. Also, the PBM binding z-score in experiment [7] was 0.286; in experiment [8], 0.312.

With CCTACTGGGCCAAAAGTCATTGATTCCAATGCTC, the PBM binding z-score is 0.0261 in experiment [1]; 0.13 in experiment [2]; 0.053 in experiment [3]; 0.0698 in experiment [4]; 0.153 in experiment [5]; -0.256 in experiment [6]. Besides, the PBM binding z-score in experiment [7] was -0.418; in experiment [8], -0.212.

As to CCTTACGGGTCACTCCAGTTTATAGCATCGGAGT, the PBM binding z-score worked out at 2.7 in experiment [1]; 4.06 in experiment [2]; 4.22 in experiment [3]; 1.78 in experiment [4]; 3.83 in experiment [5]; 4.11 in experiment [6]. Further, the PBM binding z-score in experiment [7] amounted to 0.161; in experiment [8] it was 2.06.

Consider GCGACTGGGGCATCTGCAGGTTACCATAACTTAA, for which the PBM binding z-score in experiment [1] is 1.06; in experiment [2] it was 1.21; in experiment [3], 0.411; in experiment [4] it was -0.0161; in experiment [5] it was 0.555; in experiment [6], 1.14. Moreover, the PBM binding z-score in experiment [7] was -0.146; in experiment [8] it was -0.456.

GCTTACGGGTCAAAGGTTATTGCATGAATAGAAT: the PBM binding z-score in experiment [1] amounted to 3.23; in experiment [2], 6.79; in experiment [3], 4.49; in experiment [4], 2.83; in experiment [5], 9.29; in experiment [6], 3.78. Moreover, the figures for the PBM binding z-score in experiment [7] and in experiment [8] were 0.27 and 1.81, respectively.

As for CCTACTGGGCCAAAGGTCATGGATTCCAATGCTC, the PBM binding z-score in experiment [1] came to 4.97; in experiment [2], 6.18; in experiment [3], 5.26; in experiment [4] it was 0.383; in experiment [5] it was 6.66; in experiment [6], 3.73. In addition, the results for the PBM binding z-score in experiment [7] and in experiment [8] were 1.02 and 1.54, respectively.

On to CCAAGTTGGTCAGGAGGTCACACACCGGATATGA, for which the PBM binding z-score in experiment [1] stood at 4.38; in experiment [2], 5.05; in experiment [3], 4.59; in experiment [4], 1.39; in experiment [5], 4.6; in experiment [6], 3.5. The PBM binding z-score in experiment [7] was 1.96; in experiment [8], 2.65.

As to CCTCGGAGGACAACAGGAGGTCAGCGCTGCCAGA, the PBM binding z-score in experiment [1] came out at 3.96; in experiment [2], 4.12; in experiment [3] it was 4.04; in experiment [4], 0.326; in experiment [5], 2.28; in experiment [6], 3.14. The PBM binding z-score in experiment [7] is 1.31; in experiment [8] it was 1.13.

For ATATGTAGGTTATCGGGTCACTCAGTTTGCGCAT, the PBM binding z-score in experiment [1] was found to be 3.37; in experiment [2], 3.31; in experiment [3], 3.06; in experiment [4] it was 1.56; in experiment [5], 3.33; in experiment [6], 3.59. Besides, the PBM binding z-score in experiment [7] was determined as 3.18; in experiment [8], 2.36.

Source of the values: the supplement of paper PMC6555819.
